Measured values reported in PubChem BioAssay AID1159580 (chemical genetic matrix, 2015).
Among all 5,500 compounds or so, about 2,000 (36%) were called active. Roughly 18% stayed inconclusive and do not appear here. Cut-off read from the data, not from the text of the source: active = normalized growth mostly below about 0.91 (no sharp cut-off); inconclusive = no clear call, values can overlap the other calls; inactive = mostly above about 0.92. The list shows a part of the results.

Assay: chemical genetic growth profiling, strain panel (AID 1159580);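 note: tested at 20 µM; growth read once vehicle control cultures reached saturation at 30 °C; 1 = growth at the plate median or of vehicle wells; lower values mean less growth of the strain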
Details: growth OD

Measured: normalized growth

CN(C(=O)CN(CCO)CC(=O)N(C)C(C)(C)Cc1ccccc1)C(C)(C)Cc1ccccc1
inactive: S. cerevisiae deletion strains, locus YJR066W, strain TOR1, stronger effect = lower value 0.977 | S. cerevisiae deletion strains, locus YJR075W, strain HOC1, stronger effect = lower value 0.979 | S. cerevisiae deletion strains, locus YKL009W, strain mrt4, stronger effect = lower value 0.965 | S. cerevisiae deletion strains, locus YKL068W, stronger effect = lower value 0.979 | S. cerevisiae deletion strains, locus YKL085W, strain MDH1 (second series), stronger effect = lower value 0.971 | S. cerevisiae deletion strains, locus YKL085W, strain MDH1, stronger effect = lower value 0.971 | S. cerevisiae deletion strains, locus YKL160W, strain elf1, stronger effect = lower value 1.01 | S. cerevisiae deletion strains, locus YKL190W, strain CNB1, stronger effect = lower value 0.992 | S. cerevisiae deletion strains, locus YKR001C, strain vps1, stronger effect = lower value 0.998 | S. cerevisiae deletion strains, locus YKR026C, strain gcn3, stronger effect = lower value 1.02 | S. cerevisiae deletion strains, locus YKR091W, strain srl3, stronger effect = lower value 0.999 | S. cerevisiae deletion strains, locus YLL001W, strain dnm1, stronger effect = lower value 1.02 | S. cerevisiae deletion strains, locus YLL026W, stronger effect = lower value 1.02 | S. cerevisiae deletion strains, locus YLL041C, strain sdh2, stronger effect = lower value 1.01 | S. cerevisiae deletion strains, locus YLR027C, strain aat2, stronger effect = lower value 1.02 | S. cerevisiae deletion strains, locus YLR039C, strain RIC1, stronger effect = lower value 1.03 | S. cerevisiae deletion strains, locus YLR058C, strain SHM2, stronger effect = lower value 0.997 | S. cerevisiae deletion strains, locus YLR102C, strain apc9, stronger effect = lower value 0.986 | S. cerevisiae deletion strains, locus YLR113W, strain HOG1, stronger effect = lower value 0.987 | S. cerevisiae deletion strains, locus YLR221C, strain rsa3, stronger effect = lower value 0.993 | S. cerevisiae deletion strains, locus YLR258W, strain gsy2, stronger effect = lower value 1 | S. cerevisiae deletion strains, locus YLR262C, strain YPT6 (second series), stronger effect = lower value 1.03 | S. cerevisiae deletion strains, locus YLR262C, strain YPT6, stronger effect = lower value 1.02 | S. cerevisiae deletion strains, locus YLR268W, strain sec22, stronger effect = lower value 0.962 | S. cerevisiae deletion strains, locus YLR320W, strain mms22, stronger effect = lower value 0.99 | S. cerevisiae deletion strains, locus YLR330W, strain CHS5, stronger effect = lower value 0.984 | S. cerevisiae deletion strains, locus YLR342W, strain FKS1 (second series), stronger effect = lower value 0.985 | S. cerevisiae deletion strains, locus YLR342W, strain FKS1, stronger effect = lower value 1.01 | S. cerevisiae deletion strains, locus YLR357W, strain rsc2, stronger effect = lower value 1.01 | S. cerevisiae deletion strains, locus YLR370C, strain arc18, stronger effect = lower value 1.02 | S. cerevisiae deletion strains, locus YLR371W, strain rom2, stronger effect = lower value 0.978 | S. cerevisiae deletion strains, locus YLR384C, strain iki3, stronger effect = lower value 1.01 | S. cerevisiae deletion strains, locus YLR418C, strain cdc73, stronger effect = lower value 0.989 | S. cerevisiae deletion strains, locus YML016C, strain PPZ1, stronger effect = lower value 0.994 | S. cerevisiae deletion strains, locus YML032C, strain rad52, stronger effect = lower value 0.98 | S. cerevisiae deletion strains, locus YML120C, strain ndi1, stronger effect = lower value 1.02 | S. cerevisiae deletion strains, locus YML124C, strain tub3, stronger effect = lower value 0.989 | S. cerevisiae deletion strains, locus YMR058W, strain fet3, stronger effect = lower value 1.02 | S. cerevisiae deletion strains, locus YMR078C, strain ctf18, stronger effect = lower value 0.974 | S. cerevisiae deletion strains, locus YMR125W, strain sto1, stronger effect = lower value 1.02 | S. cerevisiae deletion strains, locus YMR129W, stronger effect = lower value 1.01 | S. cerevisiae deletion strains, locus YMR205C, strain PFK2, stronger effect = lower value 1 | S. cerevisiae deletion strains, locus YMR223W, strain ubp8, stronger effect = lower value 0.97 | S. cerevisiae deletion strains, locus YMR231W, strain pep5, stronger effect = lower value 1.01 | S. cerevisiae deletion strains, locus YMR263W, strain SAP30, stronger effect = lower value 0.995 | S. cerevisiae deletion strains, locus YMR307W, strain GAS1, stronger effect = lower value 0.835 | S. cerevisiae deletion strains, locus YNL067W, strain RPL9B, stronger effect = lower value 0.994 | S. cerevisiae deletion strains, locus YNL071W, strain lat1, stronger effect = lower value 1.01 | S. cerevisiae deletion strains, locus YNL153C, strain GIM3, stronger effect = lower value 1.03 | S. cerevisiae deletion strains, locus YNL183C, strain NPR1, stronger effect = lower value 0.944 | S. cerevisiae deletion strains, locus YNL209W, strain ssb2, stronger effect = lower value 1.01 | S. cerevisiae deletion strains, locus YNL233W, strain BNI4, stronger effect = lower value 0.987 | S. cerevisiae deletion strains, locus YNL248C, strain rpa49, stronger effect = lower value 1 | S. cerevisiae deletion strains, locus YNL250W, strain rad50, stronger effect = lower value 0.996 | S. cerevisiae deletion strains, locus YNL271C, strain bni1, stronger effect = lower value 0.982 | S. cerevisiae deletion strains, locus YNL298W, strain CLA4, stronger effect = lower value 0.983 | S. cerevisiae deletion strains, locus YNL307C, strain MCK1, stronger effect = lower value 0.99 | S. cerevisiae deletion strains, locus YNL322C, strain KRE1 (second series), stronger effect = lower value 1.01 | S. cerevisiae deletion strains, locus YNR049C, strain mso1, stronger effect = lower value 1.02 | S. cerevisiae deletion strains, locus YNR052C, strain pop2, stronger effect = lower value 0.972 | S. cerevisiae deletion strains, locus YOL006C, strain TOP1, stronger effect = lower value 1.05 | S. cerevisiae deletion strains, locus YOL012C, strain htz1 0.857 | S. cerevisiae deletion strains, locus YOL147C, strain pex11, stronger effect = lower value 0.987 | S. cerevisiae deletion strains, locus YOR001W, strain rrp6, stronger effect = lower value 0.992 | S. cerevisiae deletion strains, locus YOR061W, strain CKA2, stronger effect = lower value 0.992 | S. cerevisiae deletion strains, locus YOR069W, strain VPS5, stronger effect = lower value 0.991 | S. cerevisiae deletion strains, locus YOR070C, strain gyp1, stronger effect = lower value 1.02 | S. cerevisiae deletion strains, locus YOR080W, strain dia2, stronger effect = lower value 1.01 | S. cerevisiae deletion strains, locus YOR083W, strain WHI5, stronger effect = lower value 1 | S. cerevisiae deletion strains, locus YOR106W, strain vam3, stronger effect = lower value 1.02 | S. cerevisiae deletion strains, locus YOR136W, strain idh2, stronger effect = lower value 0.984 | S. cerevisiae deletion strains, locus YOR144C, strain elg1, stronger effect = lower value 0.99 | S. cerevisiae deletion strains, locus YOR184W, strain ser1, stronger effect = lower value 0.976 | S. cerevisiae deletion strains, locus YOR231W, strain MKK1, stronger effect = lower value 0.991 | S. cerevisiae deletion strains, locus YOR265W, strain rbl2, stronger effect = lower value 1.02 | S. cerevisiae deletion strains, locus YOR270C, strain vph1, stronger effect = lower value 1.09 | S. cerevisiae deletion strains, locus YOR290C, strain snf2, stronger effect = lower value 1.01 | S. cerevisiae deletion strains, locus YOR316C, strain cot1, stronger effect = lower value 0.971 | S. cerevisiae deletion strains, locus YPL051W, strain arl3, stronger effect = lower value 0.999 | S. cerevisiae deletion strains, locus YPL078C, strain atp4, stronger effect = lower value 1.01 | S. cerevisiae deletion strains, locus YPL106C, strain sse1, stronger effect = lower value 0.991 | S. cerevisiae deletion strains, locus YPL240C, strain hsp82, stronger effect = lower value 1 | S. cerevisiae deletion strains, locus YPL256C, strain CLN2, stronger effect = lower value 0.98 | S. cerevisiae deletion strains, locus YPR119W, strain clb2, stronger effect = lower value 0.974 | S. cerevisiae deletion strains, locus YPR141C, strain kar3, stronger effect = lower value 0.981 | S. cerevisiae deletion strains, locus YPR163C, strain tif3, stronger effect = lower value 0.969 | S. cerevisiae deletion strains, locus YPR167C, strain met16, stronger effect = lower value 0.969 | S. cerevisiae deletion strains, strain wtn01, stronger effect = lower value 0.985 | S. cerevisiae strains, strain wild type, stronger effect = lower value 0.991
